From PubChem
An excerpt weighted towards active compounds, which were near 2.3% of everything screened.
697 NFkB inh: lowers PMA/ionomycin-induced NF-kB signal in 697 B cells. 697 B-cell NF-kB luciferase reporter, 16 h. inhibition, % at 4 µM. actives 0.33% (n = 330,000); in the data active = inhibition above about 35%
Jurkat NFkB inh: lowers PMA/ionomycin-induced NF-kB signal in Jurkat cells; PMA/ionomycin-induced NF-kB luciferase reporter, luminescence; inhibition, % at 4 µM; actives 0.53% (n = 330,000); in the data active = inhibition above about 50%
Gli-Sufu antag: antagonists of Gli-Sufu signaling; Sufu-KO-LIGHT fibroblasts, Gli luciferase reporter luminescence; inhibition, % at 5 µM; actives 0.74% (n = 340,000); AID 588413;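 active = inhibition above about 55%, limit read from the data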;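 also: 0% = DMSO-treated cells and 100% = wells with medium but no cells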
TAG inh: reduces triacylglycerol accumulation in H9c2 cells | inhibition, % at 12.5 µM | actives 0.66% (n = 230,000) | Nile Red lipid (TAG) fluorescence; cells loaded with 200 µM oleic acid;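 active = pattern-corrected inhibition of lipid staining of at least 50% with the nuclear-stain viability signal not falling by more than 50%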;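 also: 0% = DMSO wells and 100% = triacsin C control wells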
Shn3 3UTR inh: reduces Shn3 3'UTR luciferase signal in osteoblasts | Clone20 osteoblast Shn3 3'UTR firefly luciferase, 24 h | inhibition, % at 12.5 µM | actives 0.52% (n = 360,000) | AID 588674;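 active = mean inhibition of at least 75% with every replicate also reaching 75%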;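 also: 0% = median of neutral control wells and 100% = pilot-screen positive control compound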
aSyn 5UTR inh: MLPCN primary screen, SNCA 5' untranslated region | alpha-synuclein 5'UTR reporter, inhibitor activity | inhibition, % (tested at 7.5 µM) | actives 0.82% (n = 300,000); in the data active = inhibition above about 60%;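 also: H4 neuroglioblastoma cells stably carrying SNCA 5'UTR luciferase fusion; 0% = DMSO wells and 100% = positive control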
Gli antag conf: Gli-SUFU antagonism confirmation, single concentration | AID 602428 | actives 40% (n = 2,500) | Sufu-KO-LIGHT cells, Gli luciferase reporter, luminescence | inhibition, % at 5 µM | shares compounds with Gli-Sufu antag;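 active = mean inhibition at 5 µM reaching about 45%, limit read from the data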;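 also: plate controls were DMSO-treated cells for no effect and wells lacking cells for full effect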
SufuKO cytotox: counter-screen for Gli-SUFU antagonists: cytotoxicity | shares compounds with Gli-Sufu antag | cytotoxicity, % at 5 µM | Sufu-KO-LIGHT cells cytotoxicity, ATP luminescence | actives 32% (n = 2,500);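 active = mean cytotoxicity at 5 µM above about 25%, limit read from the data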;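 also: cells exposed to compound overnight for roughly 16 to 18 hours; plate controls were DMSO wells with cells for no effect and medium without cells for full effect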
Wnt3a cs: counter-screen for Gli-SUFU antagonists: Wnt3a reporter inhibition | actives 20% (n = 2,500) | shares compounds with Gli-Sufu antag | inhibition, % at 6.25 µM | Wnt-LIGHT cells, Wnt3a-driven luciferase reporter, luminescence;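 active = mean inhibition above about 25%, limit read from the data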
The depositor's hits bear a star; nt = no result given.

SMILES	697 NFkB inh	Jurkat NFkB inh	Gli-Sufu antag	TAG inh	Shn3 3UTR inh	aSyn 5UTR inh	Gli antag conf	SufuKO cytotox	Wnt3a cs
O=C(CN1CCSCC1)c1c[nH]c2ccccc12	7	-3	99*	-14	-4	13	22	9	-34
CC(C)c1cc(C(=O)Nc2cc(Cl)ccc2O)no1	-30	-115	-2	nt	-93	-290	nt	nt	nt
O=c1c(N=Nc2ccc(O)cc2)c(-c2ccccc2)[nH]n1-c1ccc([N+](=O)[O-])cc1	7	12	53	88*	55	5	35	11	67*
CC[N+](CC)(CC#Cc1ccccc1)CC#Cc1ccccc1	-24	38	68*	-2	30	-12	71*	22	19
COc1ccccc1C(=O)Nc1ccc2oc(-c3ccc(F)cc3)nc2c1	-45	-33	95*	nt	-33	-201	-12	16	-71
O=C(O)C1C2C=CC(C2)C1C(=O)Nc1ccc2c(c1)OCCO2 (stereo not drawn)	-31	21	60*	16	31	-5	16	20	54*
COc1cc(Nc2c3ccccc3nc3ccccc23)cc(OC)c1OC	-13	36	61*	nt	55	34	31	16	-43
O=C(COC(=O)CNS(=O)(=O)c1ccc(Br)cc1Cl)NC1CCCC1	-34	-13	-16	10	-5	-1	nt	nt	nt
CC1(C)C(C=C(Cl)Cl)C1C(=O)N(Cc1cccc(Cl)c1)C1CCS(=O)(=O)C1 (stereo not drawn)	12	11	6	nt	18	12	nt	nt	nt
CCN(CC)CCCN=Cc1c(O)n(-c2c(C)cccc2C)c(=O)c2ccccc12	0	-10	0	26	-11	19	nt	nt	nt
CCCNC(=O)c1ccc(OC)cc1OC	2	1	-1	-18	1	-11	nt	nt	nt
CCOc1ccc(C2=Nn3cnnc3SC2)cc1	4	9	99*	nt	-13	-1	14	20	27*
CCc1nc2ccccc2c(NC(=O)CN2CCC(C)CC2)c1C	-21	2	51	-8	-8	6	18	8	-3
COc1cccc(N(CC(=O)Nc2cccc(C(C)=O)c2)S(C)(=O)=O)c1	0	-12	77*	nt	0	-11	12	16	-21
O=C(N[C@@H]1C/C=C\C[C@H](CC(=O)N(CCO)Cc2ccccc2)C(=O)NC[C@@H](c2ccccc2)OC1=O)OCC1c2ccccc2-c2ccccc21	7	-4	67*	-23	90*	nt	65*	26*	-6
CN(C)S(=O)(=O)c1ccc2nc(NC(=O)c3cccs3)sc2c1	-172	-89	-110	nt	-53	-108	nt	nt	nt
CCN(CC)S(=O)(=O)c1ccc(C)c(C)c1	11	-4	-2	-5	1	16	nt	nt	nt
Cn1nnc(NC(=S)NC(=O)c2cc3ccccc3o2)n1	2	4	2	9	nt	-16	nt	nt	nt
O=C(CCl)N1CCN2C(=O)c3ccccc3C12c1ccc(Cl)cc1 (stereo not drawn)	-3	-5	3	14	-11	36	nt	nt	nt
Cn1c(=O)c2c(nc(Br)n2CCCc2ccccc2)n(C)c1=O	13	12	6	-35	-13	4	nt	nt	nt
Cc1ccc(NC(=O)c2ccccc2F)nc1	-82	-110	99*	0	-31	-88	-55	14	7
COc1ccc(CNC(=O)CSc2ncn[nH]2)cc1	10	-18	87*	-22	-9	-15	27	4	-1
Cc1ccccc1-n1nc(C(=O)c2cccs2)cc(-c2nc3ccccc3[nH]2)c1=N	-31	-12	59*	3	17	18	35	8	-82
CN1Cc2c(N3CCOCC3)nc(SCc3ccccc3)c(C#N)c2CC1(C)C	8	4	10	nt	7	36	nt	nt	nt
O=C(NC1CCCC1)C(c1ccsc1)N(Cc1ccco1)C(=O)Cc1cccs1 (stereo not drawn)	3	17	-12	-11	1	-27	nt	nt	nt
SMILES	697 NFkB inh	Jurkat NFkB inh	Gli-Sufu antag	TAG inh	Shn3 3UTR inh	aSyn 5UTR inh	Gli antag conf	SufuKO cytotox	Wnt3a cs
COc1ccc(NC(=O)N(C)[C@H]2C[C@H]3c4[nH]c5ccc(-c6ccc(OC)cc6)cc5c4CCN3C(=O)[C@H]2[C@H](C)O)cc1	nt	nt	nt	24	10	nt	nt	nt	nt
Nc1ccc(Br)cc1-c1nc2ccccc2[nH]c1=O	-14	-21	52	-21	72	-102	69*	34*	7
S=C(NCCc1ccccc1)Nc1cccc2cnccc12	33	48	51	-45	89*	-29	58*	18	34*
CC(=O)c1ccc(OCc2cc(C(=O)NC(C)Cc3ccccn3)no2)cc1 (stereo not drawn)	6	17	2	nt	3	-3	nt	nt	nt
Cc1ccc(CNC(=O)c2ccc(N3CCC4(CC3)CC(c3ccccc3)=NO4)c(NC(=O)c3cccc(C)c3)c2)cc1	-28	5	22	30	25	23	nt	nt	nt
CC1=NN(c2ccccc2)C(=O)/C1=C\N(O)c1ccccc1	-4	-4	-18	nt	2	-14	nt	nt	nt
Cc1ccccc1CNCc1ccc2c(c1)OCO2	9	0	51	nt	-17	10	27	4	1
CC(=O)c1ccc(N2CCN(C(=O)c3ccc(-c4ccccc4)cc3)CC2)cc1	-7	-1	-9	nt	-28	26	nt	nt	nt
O=C(Nc1cccs1)Nc1c(F)c(F)c(F)c(F)c1F	18	2	67*	nt	71	7	72*	27*	39*
CCCn1c(N)c(C(=O)CSc2nnc(-c3ccoc3C)n2C)c(=O)n(C)c1=O	-4	-16	76*	-13	-1	nt	12	22	-25
CC(C)c1[nH]nc2c1C(c1cccnc1)C(C#N)=C(N)O2 (stereo not drawn)	-1	-2	5	nt	2	-6	nt	nt	nt
CCCOCc1ccc(O)c2ncccc12	-12	-12	1	105	57	46	nt	nt	nt
Cc1ccc(Cl)c(OCCCN(C)Cc2ccccc2)c1	9	2	3	-10	-13	-30	nt	nt	nt
COc1ccccc1NS(=O)(=O)c1ccc2c(c1)OCCO2	11	0	-10	nt	-3	-10	nt	nt	nt
COc1ccc(CCC(=O)NCc2ccc3c(c2)OCO3)cc1	1	3	41	nt	-3	6	nt	nt	nt
